The values that follow come from PubChem BioAssay (NCATS).

Records with an inconclusive call do not appear. The source made the active and inactive calls. Unless noted, calls come from the whole dose curve; as a rule, active = well fitted curve in the direction sought with a large enough effect; inconclusive = small, poorly fitted or top-dose-only effect, or another doubt; inactive = no such curve, though single readings can be large; an effect the other way counts as inactive or inconclusive.

Assay [1] can be described thus: AP1 Signaling Pathway (AID 357; active = well fitted curve in either direction with a large enough effect, not every such curve was filed as active;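 note: ME-180 reporter cells stimulated with EGF at its EC50 level; % is set by controls: 0 for no effect and ±100 for the full control effect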). The gist of the method: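 Modulation of EGF-driven AP-1 transcription was assessed with a beta-lactamase reporter in ME-180 cells. Compound and EC50 EGF were co-incubated 5 hours at 37 °C before 2.5-hour CCF4 loading at room temperature and dual-emission reading.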
Assay [2] concerns the target Cytochrome P450 1A2 (Homo sapiens) (UniProt P05177). Kind of assay: p450-cyp1a2 (AID 410; calls by dose curve; note: potency is the fitted concentration of half-maximal effect;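 for activity change, negative = inhibition: -100% = full effect of reference inhibitor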). The essentials: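 Luminescent readout of luciferin formed from Luciferin-ME by human CYP1A2; data normalized against complete inhibition by 57 uM furafylline. Enzyme 20nM, substrate 100uM at Km, 100mM KPO4 buffer, 60 min reaction at room temperature.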
Assay [3] can be described thus: NFAT Signaling Pathway (AID 444; active = well fitted curve in either direction with a large enough effect, not every such curve was filed as active;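 note: carbachol stimulus at about its EC50 of 1 µM final; % is set by controls: 0 for no effect and ±100 for the full control effect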). The note with it: Jurkat NFAT-bla M1, carbachol, beta-lactamase ratio, 5 h; at 17.2 µM (top of the series) unless noted. The essentials:
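Jurkat cells carrying an NFAT-driven β-lactamase reporter and co-transfected muscarinic M1 receptor were treated with compound plus carbachol (1 uM final, an EC50 level) for 5 h at 37 °C. CCF4 loading followed for 1 h at RT; 460/530 nm ratio gave %activity.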

For assay [4], the target named is Glucocorticoid receptor (Homo sapiens) (UniProt P04150). Kind of assay: GR-GFP Redistribution (AID 450;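 active = compounds whose dose series gives a full or clear partial fitted curve of increased nuclear translocation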; note: potency is the fitted concentration of half-maximal effect). The note with it: U2OS GR-GFP nuclear translocation, laser cytometry, 2 h.
Chain of Glucocorticoid receptor (Homo sapiens) (P04150 whole entry, looked up): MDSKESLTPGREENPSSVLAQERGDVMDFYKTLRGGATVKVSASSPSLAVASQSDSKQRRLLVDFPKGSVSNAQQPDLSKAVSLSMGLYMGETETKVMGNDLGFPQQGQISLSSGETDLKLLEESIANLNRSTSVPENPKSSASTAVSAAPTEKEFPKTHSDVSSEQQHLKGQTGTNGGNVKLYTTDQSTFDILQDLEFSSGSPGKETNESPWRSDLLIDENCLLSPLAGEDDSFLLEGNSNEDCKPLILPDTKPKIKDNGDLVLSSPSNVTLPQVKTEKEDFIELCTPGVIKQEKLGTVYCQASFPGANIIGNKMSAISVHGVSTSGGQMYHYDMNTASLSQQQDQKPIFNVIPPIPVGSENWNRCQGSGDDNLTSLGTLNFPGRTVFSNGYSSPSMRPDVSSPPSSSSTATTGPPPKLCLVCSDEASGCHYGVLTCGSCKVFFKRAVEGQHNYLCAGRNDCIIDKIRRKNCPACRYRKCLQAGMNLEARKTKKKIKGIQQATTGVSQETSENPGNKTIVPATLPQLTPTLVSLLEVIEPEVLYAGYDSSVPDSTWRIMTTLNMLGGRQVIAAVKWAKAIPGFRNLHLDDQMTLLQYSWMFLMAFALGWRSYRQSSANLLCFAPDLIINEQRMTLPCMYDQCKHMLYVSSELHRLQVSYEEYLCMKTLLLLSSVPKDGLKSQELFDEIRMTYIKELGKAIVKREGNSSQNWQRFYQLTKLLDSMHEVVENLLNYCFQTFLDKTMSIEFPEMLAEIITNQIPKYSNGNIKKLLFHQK
For assay [5] the target is unchanged. Nature of the assay: GR-EFC Redistribution (AID 451; calls by dose curve; note: potency is the fitted concentration of half-maximal effect). The settings on record: CHO-K1 GR-EFC translocation, beta-gal luminescence, 2 h. The essentials:
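CHO-K1 cells stably expressing nuclear-localized β-gal enzyme acceptor and GR fused C-terminally to the enzyme donor fragment; ligand-driven nuclear translocation restores β-gal by complementation. Compounds titrated up to 46 uM final, 2 h at 37 °C; luminescence read.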

The target in assay [6] is Mitogen-activated protein kinase 10 (Mus musculus) (UniProt Q61831). Nature of the assay: JNK3 AlphaScreen Assay (AID 530; active = well fitted curve in either direction with a large enough effect, not every such curve was filed as active;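 note: kinase came from lysate of stimulated human HepG2 cells; signal reports phosphorylation of biotinylated GST-cJun 1-79 at Ser73 with 10 µM ATP; % is set by controls: 0 for no effect and ±100 for the full control effect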). The essentials: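 Inhibitors reduce antibody binding to phosphorylated biotin-cJun, lowering AlphaScreen luminescence. Lysates from HepG2 cells pre-activated by IL-1beta plus TNF-alpha supplied JNK3; compounds were titrated.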
Assay [7] concerns the target 3',5'-cyclic-AMP phosphodiesterase 4B (Homo sapiens) (UniProt Q07343). Kind of assay: qHTS Assay for Inhibitors of PDE-IV (AID 607; active = well fitted activation curve with a large enough effect in the main read-out, with a control signal flat, not every such curve was filed as active; note: % of control where 0% means no effect). The essentials:
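The readout is membrane depolarisation from a cAMP-sensing CNG channel, detected with a potential dye at ex 535/em 590. Cells were HEK293-derived (endogenous PDE-IV) at 1000 cells/well, titrated up to 22.9 uM final.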
(In qHTS, concentration-response curves come from the screen itself.)

The nature of assay [8]: qHTS Assay for Lipid Storage Modulators (AID 1519; calls by dose curve). The note with it: Drosophila S3 cells, BODIPY lipid droplet/cell ratio, laser cytometry, cells loaded with oleic acid; for activity change, negative = inhibition: at 25.7 µM (top of the series). The gist of the method: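 Cells seeded at 5,000 per well were treated with compounds over a concentration series and loaded with oleic acid (400 uM, as added). Lipid droplet fluorescence (488 nm excitation, 500-530 nm channel) was read by laser-scanning cytometry and normalized to 20 uM Triacsin C.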

For assay [9], the target named is Ubiquitin carboxyl-terminal hydrolase 1 (Homo sapiens) (UniProt O94782). Nature of the assay: Inhibitors of USP1/UAF1: Pilot qHTS (AID 504865).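 Note: rhodamine fluorescence freed from ubiquitin-rhodamine substrate followed over time; top concentration of the series differs between compounds; % is set by controls: 0 for no effect and ±100 for the full control effect; nearly all actives have a fitted effect of over 35% in size.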 The essentials: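 1nM USP1/UAF1 + cpd, 15 min RT; start w/ Ub-Rho 150nM final; kinetic FL 480/540 nm, 6 reads q60 s. Buffer 50mM HEPES pH 7.8, 0.5mM EDTA, 1mM TCEP, 0.01% Tween-20, 0.1 mg/ml BSA.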
Chain of Ubiquitin carboxyl-terminal hydrolase 1 (Homo sapiens) (O94782 whole entry, looked up): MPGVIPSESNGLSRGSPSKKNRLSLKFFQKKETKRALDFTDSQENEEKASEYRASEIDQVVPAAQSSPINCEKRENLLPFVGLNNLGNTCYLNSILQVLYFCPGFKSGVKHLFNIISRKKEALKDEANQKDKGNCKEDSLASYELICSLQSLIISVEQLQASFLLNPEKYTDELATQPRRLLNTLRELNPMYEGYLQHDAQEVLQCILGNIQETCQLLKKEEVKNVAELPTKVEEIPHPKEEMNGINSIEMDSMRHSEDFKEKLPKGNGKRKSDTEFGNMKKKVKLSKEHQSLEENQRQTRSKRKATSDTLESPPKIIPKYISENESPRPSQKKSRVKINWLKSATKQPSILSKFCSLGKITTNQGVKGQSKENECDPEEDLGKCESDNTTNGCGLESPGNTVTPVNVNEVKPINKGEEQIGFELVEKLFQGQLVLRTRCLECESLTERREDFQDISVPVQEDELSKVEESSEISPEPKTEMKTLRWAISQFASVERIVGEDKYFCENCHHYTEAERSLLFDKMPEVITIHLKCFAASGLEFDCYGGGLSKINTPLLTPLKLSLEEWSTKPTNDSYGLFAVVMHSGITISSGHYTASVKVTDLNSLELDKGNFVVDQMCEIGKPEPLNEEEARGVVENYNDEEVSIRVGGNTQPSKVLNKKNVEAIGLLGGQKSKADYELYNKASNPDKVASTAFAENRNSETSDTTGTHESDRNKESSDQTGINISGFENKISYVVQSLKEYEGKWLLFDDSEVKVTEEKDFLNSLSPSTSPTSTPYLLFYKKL
Assay [10] can be described thus: Stat Signaling Pathway (AID 446; active = well fitted curve in either direction with a large enough effect, not every such curve was filed as active;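 note: ME-180 cervical cancer cells given 40 pM IL-6 alongside compound; SIE-controlled beta-lactamase reporter measured as 460/530 nm FRET emission ratio; % is set by controls: 0 for no effect and ±100 for the full control effect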). The essentials: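 Screening format detects activators and inhibitors alike: ME-180 SIE-bla cells stimulated at 40 pM IL-6 for 5 hrs with compound, then dual-emission beta-lactamase read at 405 nm excitation.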
In assay [11] the target is Luciferin 4-monooxygenase (Photinus pyralis) (UniProt P08659). Kind of assay: Biochemical firefly luciferase enzyme assay for NPC (AID 624030).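 Note: purified P. pyralis luciferase at 10 nM with luciferin and ATP substrate; 0% = DMSO and -100% = full luciferase inhibition by PTC124 control; nearly all actives have a fitted effect of over 70% in size.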 The essentials: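 Counter-screen for direct inhibition of the luciferase enzyme by approved-drug library compounds, run at 10 nM enzyme in 50 mM Tris acetate (final). Luminescence was read within 5 min of enzyme-buffer addition and normalized to PTC124 versus DMSO (0%).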
Chain of Luciferin 4-monooxygenase (Photinus pyralis) (P08659 whole entry, looked up): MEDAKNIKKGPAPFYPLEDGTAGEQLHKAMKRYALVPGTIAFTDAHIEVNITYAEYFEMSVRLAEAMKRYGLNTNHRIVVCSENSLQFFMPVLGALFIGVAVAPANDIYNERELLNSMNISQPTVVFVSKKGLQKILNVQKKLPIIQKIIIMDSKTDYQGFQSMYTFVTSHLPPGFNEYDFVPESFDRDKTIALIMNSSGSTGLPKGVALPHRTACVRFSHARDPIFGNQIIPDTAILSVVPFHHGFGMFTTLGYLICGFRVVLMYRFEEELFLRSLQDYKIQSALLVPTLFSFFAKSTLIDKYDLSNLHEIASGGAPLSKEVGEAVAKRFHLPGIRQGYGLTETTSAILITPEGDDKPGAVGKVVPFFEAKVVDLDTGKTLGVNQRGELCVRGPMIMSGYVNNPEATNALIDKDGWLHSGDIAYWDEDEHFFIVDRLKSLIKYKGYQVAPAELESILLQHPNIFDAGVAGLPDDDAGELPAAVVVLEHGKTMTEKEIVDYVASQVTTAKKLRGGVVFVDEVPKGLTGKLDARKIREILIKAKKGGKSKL

The nature of assay [12]: S16 Schwann cell viability assay (CellTiter-Glo assay) (AID 624031).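 Note: cellular ATP luminescence as a viability measure; plate controls were DMSO-treated cells for no effect and cell-free wells for full effect; nearly all actives have a fitted effect of over 70% in size.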 The essentials:
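Native S16 Schwann cells (rat), serum-containing medium, overnight attachment then 24 h drug exposure at 37 °C/5% CO2. CellTiter-Glo ATP signal; normalized to cell-free and vehicle wells.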
For orientation: Cellular ATP, detected with luciferase, serves as a proxy for viable cell number.

Assay [13] can be described thus: qHTS profiling for inhibitors of Plasmodium falciparum proliferation (AID 504749).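 For activity, negative = inhibition: 0% = DMSO vehicle and full inhibition = artemisinin control.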 Note: nearly all actives have a fitted effect of over 60% in size. Note: potency is the fitted concentration of half-maximal effect. The settings on record: P. falciparum in erythrocytes, SYBR Green DNA, 72 h, at 12.8 µM (top of the series). The essentials: (§1)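 Parasite proliferation within erythrocytes, 72 h exposure. Endpoint: SYBR Green I fluorescence after overnight lysis at room temperature. Controls: 0.29 uM artemisinin, DMSO.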

The subject of another assay is C2A. Described as above. The settings on record: P. falciparum in erythrocytes, SYBR Green DNA, 72 h; series mostly up to 12.8 µM. The essentials: as §1
Another assay concerns CP191. The assay is described as above. The note with it: P. falciparum in erythrocytes, SYBR Green DNA, 72 h; series mostly up to 12.8 µM. The essentials:
as §1

For another assay, the system named is CP256. The description is as above. The note with it: P. falciparum in erythrocytes, SYBR Green DNA, 72 h; series mostly up to 12.8 µM. The gist of the method:
as §1

Another assay relates to CP262. The assay is described as above. The note with it: P. falciparum in erythrocytes, SYBR Green DNA, 72 h; series mostly up to 12.8 µM. The essentials:
as §1

The next assay has as its system CP268. The description is as above. The settings on record: P. falciparum in erythrocytes, SYBR Green DNA, 72 h; series mostly up to 12.8 µM. The essentials: as §1
A further assay has as its system JCK. The assay is described as above. The settings on record: P. falciparum in erythrocytes, SYBR Green DNA, 72 h; series mostly up to 12.8 µM. The essentials: as §1
In a further assay the test system is SC27B. The assay is described as above. The settings on record: P. falciparum in erythrocytes, SYBR Green DNA, 72 h; series mostly up to 12.8 µM. The gist of the method: as §1
Where [14] appears, read: measured here: cell count channel max response.
Setting [15] is: measured here: lipid channel max response.

Chain of Cytochrome P450 1A2 (Homo sapiens) (P05177 whole entry, looked up): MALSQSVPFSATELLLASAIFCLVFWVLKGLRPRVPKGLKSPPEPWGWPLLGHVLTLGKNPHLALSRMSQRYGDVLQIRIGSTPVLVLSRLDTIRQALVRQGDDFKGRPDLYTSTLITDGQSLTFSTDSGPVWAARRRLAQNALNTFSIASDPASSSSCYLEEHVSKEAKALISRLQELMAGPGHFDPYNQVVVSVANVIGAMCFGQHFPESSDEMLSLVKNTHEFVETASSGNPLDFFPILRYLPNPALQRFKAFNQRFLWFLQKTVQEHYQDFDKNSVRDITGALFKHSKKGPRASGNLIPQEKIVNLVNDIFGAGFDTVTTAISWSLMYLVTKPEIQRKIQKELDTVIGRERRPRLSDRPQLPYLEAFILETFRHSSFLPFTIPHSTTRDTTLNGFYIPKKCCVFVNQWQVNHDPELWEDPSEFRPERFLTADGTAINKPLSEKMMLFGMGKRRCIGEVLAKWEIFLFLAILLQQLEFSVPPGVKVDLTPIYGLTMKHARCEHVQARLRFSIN
Chain of 3',5'-cyclic-AMP phosphodiesterase 4B (Homo sapiens) (Q07343 whole entry, looked up): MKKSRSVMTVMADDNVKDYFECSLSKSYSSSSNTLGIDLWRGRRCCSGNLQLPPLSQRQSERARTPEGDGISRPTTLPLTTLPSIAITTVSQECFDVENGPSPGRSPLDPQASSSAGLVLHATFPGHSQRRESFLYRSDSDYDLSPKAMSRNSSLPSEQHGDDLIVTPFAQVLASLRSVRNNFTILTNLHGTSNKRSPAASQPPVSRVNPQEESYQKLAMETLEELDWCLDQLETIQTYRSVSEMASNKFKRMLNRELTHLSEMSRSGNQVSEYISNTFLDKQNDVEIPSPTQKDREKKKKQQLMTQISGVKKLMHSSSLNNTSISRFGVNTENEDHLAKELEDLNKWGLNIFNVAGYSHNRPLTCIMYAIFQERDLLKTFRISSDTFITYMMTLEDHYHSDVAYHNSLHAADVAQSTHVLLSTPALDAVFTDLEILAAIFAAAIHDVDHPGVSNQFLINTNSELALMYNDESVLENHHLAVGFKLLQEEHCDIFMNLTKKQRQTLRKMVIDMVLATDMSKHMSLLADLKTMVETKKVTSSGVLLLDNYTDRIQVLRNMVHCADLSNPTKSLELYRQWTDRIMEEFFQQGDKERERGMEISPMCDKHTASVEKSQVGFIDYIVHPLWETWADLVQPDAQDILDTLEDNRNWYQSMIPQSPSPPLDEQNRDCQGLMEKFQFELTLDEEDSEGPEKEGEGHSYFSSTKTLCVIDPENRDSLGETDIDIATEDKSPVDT

For the compound `COc1ccc2nccc(C(=O)O)c2c1`, the outcome in assay [1] and in [7] was inactive. Besides, the Potency entry in assay [2] and in [6] was “inactive” throughout. Besides, the values for the activity change, negative = inhibition in [3] and in assay [8] were -15.8% (inactive) and 2.98% (inactive), respectively. Besides, the Potency in assay [4] and in [5] was > 20.6 µM (inactive) each time. Further, the values for the max response in assay [8] (setting [14]) and in assay [8] (setting [15]) were -10.5% and -9.32%, respectively.

On to `C[C@@H]1C(=O)O[C@@H]2C[C@]34[C@H]5C[C@@H](C(C)(C)C)[C@@]36[C@@H](OC(=O)[C@@H]6O)O[C@@]4(C(=O)O5)[C@@]12O`, for which the compound was called inactive in assay [1] and in assay [7]. Also, the Potency result in assay [2], in assay [6] and in [9] was “inactive” each time. The activity change, negative = inhibition in assay [3] was 0.0686% (inactive); in assay [8] it was -0.102% (inactive). Besides, the Potency in assay [4] and in assay [5] was > 20.6 µM (inactive) each time. In addition, the max response in assay [8] (setting [14]) is -9.92%; in assay [8] (setting [15]), -6.41%.

For the compound `O=C(O)[C@@H]1CCCNC1`, the call in assay [1] and in assay [7] was inactive. Moreover, the Potency entry in assay [2], in assay [6] and in [9] was “inactive” each time. For the same compound, the activity change, negative = inhibition in assay [3] was -10.3% (inactive); in [8], -1.28% (inactive). For the same compound, the Potency in assay [4] and in [5] was > 20.6 µM (inactive) throughout. Besides, the figures for the max response in assay [8] (setting [14]) and in assay [8] (setting [15]) were -8.86% and -11.3%, respectively.

With `CC1(C)S[C@@H]2[C@H](NC(=O)C(N)c3ccccc3)C(=O)N2[C@H]1C(=O)O` (stereo partly specified), the compound was classed as inactive in assay [1], in assay [10] and in assay [7]. Moreover, the Potency result in [2], in assay [6] and in assay [9] was “inactive” throughout. In addition, the activity change, negative = inhibition was -1.78% (inactive) in assay [3] and -0.37% (inactive) in assay [8]. The values for the max response in [8] (setting [14]) and in [8] (setting [15]) were 8.14% and 6.97%, respectively.

Turning to `CCOC(=O)O[C@]1(C(=O)COC(=O)CC)CC[C@@H]2[C@@H]3CCC4=CC(=O)C=C[C@@]4(C)[C@H]3[C@H](O)C[C@]21C`, the call in assay [1], in assay [10], in assay [7] and in assay [12] was inactive. In addition, the Potency entry (in [2]; in assay [6]; in assay [9]; in assay [11]; in the assay on C2A; in the assay with CP191) was “inactive” in each case. In addition, the Potency entry in the assay on CP256, in the assay on CP262, in the assay with CP268, with JCK and in the assay on SC27B was “inactive” in each case. The Potency in assay [4] was 0.00356 µM (active). In addition, the activity change, negative = inhibition in assay [8] is -3.74% (inactive). Moreover, the max response was -6.91% in assay [8] (setting [14]) and -11.8% in assay [8] (setting [15]). The activity, negative = inhibition in assay [13] (parasite line A) is 4.34% (inactive); in [13] (parasite line B), 0.379% (inactive).

In the case of `OCCN1CCN(CCC=C2c3ccccc3Sc3ccc(Cl)cc32)CC1`, the result in assay [1], in assay [10] and in assay [7] was inactive. The Potency in assay [2] is 15.8 µM (active); in assay [4] it was > 20.6 µM (inactive); in [5], > 20.6 µM (inactive); in the assay on CP191 it was 3.98 µM (active); in the assay on CP256, 3.55 µM (active). For the same compound, the Potency result (in assay [6]; in [9]; in assay [11]; with C2A; in the assay on CP268; with JCK) was “inactive” throughout. Moreover, the Potency result with SC27B was “inactive”. Besides, in assay [8], the activity change, negative = inhibition is -7.08% (inactive). In addition, the results for the max response in assay [8] (setting [14]) and in assay [8] (setting [15]) were -13.2% and -20.1%, respectively.
